# An excerpt weighted towards active compounds, which were near 3.1% of everything screened.
# Tau fibril ThT: blocks human tau fibril formation measured by thioflavin T. AID 1460. recombinant tau K18 P301L, heparin-induced fibrillization, ThT fluorescence. hit rate 2.1% among 270,000. Potency, µM (top dose mostly 57.4 µM), for the others: at the highest dose activity, negative = inhibition, usual class: inhibitors; also: nearly all actives have a fitted effect of over 55% in size
#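 Recombinant human tau K18 fragment […] carrying P301L, 15 uM unlabeled plus 0.24 uM Alexa 594-labeled, was fibrillized with 20 uM heparin in 100 mM sodium acetate pH 7 for 6 hr at 37 C; 30 uM ThT fluorescence read after 1 hr.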
# RGS12 GoLoco inh: inhibitors of human Gai1-RGS12 GoLoco interaction (red fluorophore). AID 880. Gai1:RGS12 GoLoco peptide FP, rhodamine, 10 min. P63096. Potency, µM (highest dose often 61.6 µM), for the others: at the highest dose activity, negative = inhibition, usual class: inhibitors. hit rate 0.44% among 230,000; active = well fitted inhibition curve with a large enough effect, not every such curve was filed as active; inactive = no such curve, though single readings can be large or run the other way; also: nearly all actives have a fitted effect of over 30% in size
# Tau fluor cs: counter-screen for tau fibril formation inhibitors | Potency, µM (titrated, usually from 57.7 µM), without a hit: top-dose activity change, negative = decrease | tau K18 P301L (four-repeat tau fragment) Alexa594 fluorescence, heparin fibrillization | hit rate 0.93% among 280,000; also: nearly all actives have a fitted effect of over 55% in size
#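 Human K18 P301L tau (15 uM unlabeled plus 0.24 uM Alexa 594-labeled, final) in 100 mM sodium acetate pH 7 was mixed with compound and 20 uM heparin and incubated 6 hr at 37 C.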
# TRb SRC2 PPI: disrupts binding of human TR beta to SRC2. AID 1469. Potency, µM (titrated, usually from 106 µM), for inactives: at the highest dose activity change, negative = inhibition, hits mostly inhibitors. TRbeta-SRC2 peptide binding, fluorescence polarization; receptor liganded with 1 µM T3. P10828. hit rate 0.065% among 280,000;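 also: plate controls were bound peptide for no effect and peptide without receptor for full effect; nearly all actives have a fitted effect of over 50% in size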
# Target sequence (P10828 whole entry, looked up): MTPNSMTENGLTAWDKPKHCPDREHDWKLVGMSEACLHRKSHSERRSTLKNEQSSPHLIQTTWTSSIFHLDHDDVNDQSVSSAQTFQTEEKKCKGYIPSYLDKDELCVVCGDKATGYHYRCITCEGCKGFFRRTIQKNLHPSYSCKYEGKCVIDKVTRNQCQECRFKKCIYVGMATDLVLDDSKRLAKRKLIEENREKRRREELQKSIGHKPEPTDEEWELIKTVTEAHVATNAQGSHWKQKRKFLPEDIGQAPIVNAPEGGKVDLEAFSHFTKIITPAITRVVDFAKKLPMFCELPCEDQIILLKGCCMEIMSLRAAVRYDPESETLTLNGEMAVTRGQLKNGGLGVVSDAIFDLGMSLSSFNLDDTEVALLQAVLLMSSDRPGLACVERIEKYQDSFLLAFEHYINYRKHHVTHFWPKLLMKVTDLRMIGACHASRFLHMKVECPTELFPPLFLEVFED
#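 Binding of a 20-amino-acid Texas Red SRC2 peptide (20 nM) to TRb ligand-binding domain (0.6 uM) with agonist T3 at 1 uM was followed by fluorescence polarization after a 5 hr room-temperature incubation.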
# Tau FP inhib: blocks human tau fibril formation measured by polarization. P10636. K18 P301L tau heparin fibrillization, Alexa594 FP, 6 h. Potency, µM (titrated, usually from 57.7 µM), for the others: top-dose activity, negative = inhibition, usual class: inhibitors. hit rate 0.39% among 280,000; also: nearly all actives have a fitted effect of over 55% in size
#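 FP of Alexa 594-tau after heparin (20 uM) induction. Substrate: human K18 P301L, 15 uM unlabeled, 0.24 uM labeled. Buffer 100 mM sodium acetate pH 7. 6 hr, 37 C.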
# TexasRed fluor: alters Texas Red total fluorescence, flagging assay interference; TRb/SRC2 Texas Red total fluorescence interference; Potency, µM (doses to about 106 µM), inactives show top-dose fluorescence change, negative = quenching; hit rate 0.29% among 280,000; active = well fitted curve in either direction with a large enough effect; inconclusive = small, poorly fitted or top-dose-only effect
#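 Flags fluorescent or light-absorbing compounds by total fluorescence, S + 2P, at 555 nm excitation and 632 nm emission. Mixture: 20 nM Texas Red SRC2 peptide, 0.6 uM human TRb LBD, 1 uM T3, 5% DMSO; compound exposure 5 h at ambient temperature.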
# Active calls of the source: *; ? = inconclusive; nt = not tested or not shown; [ ] = remark or other dose. Unless noted, calls follow the shape of the dose curve; as a rule, active = well fitted curve in the direction sought with a large enough effect; inconclusive = small, poorly fitted or top-dose-only effect, or another doubt; inactive = no such curve, though single readings can be large; an effect the other way counts as inactive or inconclusive. Unless noted, % is scaled to controls: 0 for no effect and ±100 for the full control effect; potency is read from the fitted curve at half-maximal effect.
SMILES,Tau fibril ThT,RGS12 GoLoco inh,Tau fluor cs,TRb SRC2 PPI,Tau FP inhib,TexasRed fluor
COc1ccc(OC)c(NC(=O)CNC(=O)c2ccc([N+](=O)[O-])cc2)c1,-10.2%,9.4%,-13.5%,7.4%,2.9%,2.3%
Cn1c(=O)cc2c3c(c(N4CCCCC4)ccc31)C(=O)c1ccccc1-2,11.2µM*,15.8µM*,12.6µM*[quencher],?,?,?
CCOc1ccc(C2C(C#N)=C(C)NC3=C2C(=O)c2ccccc23)cc1 (stereo not drawn),?,17.1%,20µM*[quencher],-6.2%,?,-5.6%
CCOC(=O)c1cccc(Nc2cc(-c3ccccc3)ncn2)c1,?,nt,?,-17.8%,?,0.316µM*[quencher]
Cc1c(C(=O)NC(C)c2ccccc2)sc2nc3n(c(=O)c12)CCCC3 (stereo not drawn),?,nt,-14.0%,-1.2%,3.5%,0.4%
Cc1cc(C)nc(SCC(=O)NC2=NN=C(c3ccc(Br)cc3)CS2)n1,?,5.4%,-16.5%,-4.1%,?,-2.4%
O=C(CSc1nnc(-c2ccccc2)c(-c2ccccc2)n1)NCc1ccco1,-9.2%,-0.9%,-3.3%,-0.6%,6.7%,-1.8%
O=C(NCC(c1cccnc1)N1CCc2ccccc21)C(=O)Nc1ccccc1F (stereo not drawn),-9.2%,nt,?,-15.7%,6.5%,0.316µM*[quencher]
COc1cc2c(C#N)c(N3CCN(C)CC3)nc(N)c2c(N)n1,-8.1%,6.6%,-4.3%,-8.2%,9.0%,-7.7%
Cc1cc(N2CCOCC2)nc2ccc(NC(=S)N3CCCCC3C)cc12 (stereo not drawn),11.2µM*,20.4%,15.8µM*[quencher],0.1%,1.2%,-2.8%
Clc1cccc(N/N=C(\Cc2nc3ccccc3[nH]2)c2ccccc2)c1,?,1.7%,7.08µM*[quencher],6.1%,?,-0.6%
Cc1cc(F)ccc1NC(=O)C(c1ccccc1)N1Cc2ccccc2C1=O (stereo not drawn),5.4%,nt,-4.5%,-4.9%,0.6%,4.3%
Cc1cc(=O)oc2cc(OCC(=O)N/N=C/c3cc([N+](=O)[O-])ccc3O)ccc12,3.55µM*,14.1%,-19.3%,-4.2%,-7.4%,-1.7%
CCOc1cc(OCC)cc(C(=O)Nc2cccc(-c3nc4ccccc4[nH]3)c2)c1,-19.5%,nt,?,2.9%,?,1.3%
O=C(O)C12CC3(C(=O)O)CC(C(=O)O)(CC(C(=O)O)(C1)C3=O)C2=O,nt,-4.0%[14.2 µM],nt,nt,nt,nt
COc1cc(NC(=O)Cn2c(=O)n(Cc3ccccc3)c(=O)c3oc4ccccc4c32)cc(OC)c1,?,nt,?,3.3%,?,-0.1%
CCN(c1ccccc1)S(=O)(=O)c1ccc(Cl)c(NC(=O)COC(=O)c2cc(O)c3ccccc3c2O)c1,11.2µM*,0.2%,8.91µM*[quencher],-1.6%,?,-2.8%
CC(CNS(=O)(=O)c1cc(Cl)ccc1Cl)CN(C)C (stereo not drawn),-6.3%,-9.0%,-10.5%,5.6%,-2.5%,-3.3%
COc1cccc(N2C(=O)[C@H]3C(C(=O)c4cnccn4)=NN[C@H]3C2=O)c1,?,-32.8%,-13.7%,-0.8%,-7.5%,2.3%
CC(=O)n1cc(N(C(=O)CCl)c2ccc(Cl)cc2)c2ccccc21,28.2µM*,-1.9%,-18.7%,0.2%,-6.7%,-2.3%
O=C1NC(=S)S/C1=C\c1ccc(SCc2ccco2)o1,4.47µM*,73.0%,?,?,?,?
CC1C/C(=C\c2cccnc2)C(=O)/C(=C/c2cccnc2)C1 (stereo not drawn),7.08µM*,7.2%,-15.7%,13.5%,?,0.0%
COc1cc(-c2nc(-c3ccccc3)c(-c3ccc(Br)cc3)[nH]2)cc(OC)c1O,?,nt,11.2µM*[quencher],7.7%,4.1%,-2.1%
Cc1ccc(S(=O)(=O)N/N=C/c2c[nH]c3ccccc23)cc1,?,16.0%,?,-1.1%,12.2%,-10.0%
COC(=O)c1c(-c2cccs2)csc1NC(=O)c1ccc(OC)c(OC)c1,?,nt,-20.0%,-3.1%,?,0.6%
O=C(COC(=O)C1CC(O)CN1C(=O)Oc1ccccc1)c1ccc(Br)cc1 (stereo not drawn),-2.9%,-30.9%,2.5%,5.9%,-0.8%,-0.5%
